# The panel holds about 83,000 compounds, 20% with a hit somewhere; the sample as a whole holds those more often.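 Cells were grown in 96-well plates and exposed to the test compound at a single concentration for 48 hours; results are reported as percent growth, with values below 10 considered active.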 Active and inactive are the calls of the source.
# System: HT29 colon
# Assay: NCI-60 one-dose screen, 48 h (100 = growth as untreated, 0 = no growth, -100 = all killed)
# Details: 10 µM
# Method: Growth inhibition of the HT29 human tumor cell line is measured as a screen for anti-cancer activity. Cells are grown in 96 well plates and exposed to the test compound for 48 hours. Compounds are tested at a single concentration, which is 10^-5 M for most compounds. The reported endpoint is percent growth (GI% or GIPRCNT), where numbers from 0 - 100% represent growth inhibition, and numbers from -100% - 0 represent cell death. For example, a value of 40 represents 60% growth inhibition. A value of 0 means no net growth occurred over the course of the experiment. A value of -40 indicates 40% of cells at the beginning of the experiment died by the end of the experiment. A value of -100 means all cells are dead at the end of the experiment.
# NCI-60 Human Tumor Cell Lines Screen was performed using the standard one-dose NCI protocol, which is described in more detail at https://dtp.cancer.gov/discovery_development/nci-60/default.htm.
# Compounds with GIPRCNT values below 10 were considered active. Activity score was based on GIPRCNT using the following formula: […]
# Score is 0 for GIPRCNT values of 100 or above, 50 for GIPRCNT values of 0, and 100 for GIPRCNT values of -100.
row,Structure (SMILES),growth
1,Fc1ccc(-c2nnc(-c3c(-c4ccc(F)cc4)nc4ccccn34)o2)cc1,79.2% (inactive)
2,O=C1ON=[N+](c2ccc(Cc3ccc([N+]4=NOC(=O)C4CN4CCOCC4)cc3)cc2)C1CN1CCOCC1 (stereo not given),89.7% (inactive)
3,O=C1OCC2=C1C(c1cccc(Br)c1)c1cc3c(cc1N2CCO)CCC3 (stereo not given),-12.1% (active)
4,COc1ccc2c(c1)O/C(=C\c1ncc([N+](=O)[O-])n1C)C2=O,-13.6% (active)
5,CN1CC[C@@H](c2c(O)cc(O)c3c(=O)cc(-c4ccccc4Cl)oc23)[C@@H](O)C1,-7.65% (active)
6,N=c1nc(N)ncn1-c1ccccc1,96.4% (inactive)
7,COc1ccc(C2=NN(C(=O)c3ccc(S(C)(=O)=O)cc3)C(c3ccc(OC)c(OC)c3)C2)c(OC)c1 (stereo not given),103% (inactive)
8,C#Cc1ccc(-n2c(/C=C/c3ccc4ccccc4c3)nc3ncccc3c2=O)cc1,0.964% (active)
9,COc1ccc(-c2nn(-c3cccc(NC(=O)Nc4ccc(Cl)c(C(F)(F)F)c4)c3)cc2-c2ccncc2)cc1Cl,2.78% (active)
10,CN(C)CCN1C(=O)c2cccc3cc(N)cc(c23)C1=O,9.24% (active)
11,O=C(NC(Cc1ccc(O)cc1)C(=O)N=Nc1c(O)[nH]c2ccccc12)c1ccccc1 (stereo not given),101% (inactive)
12,Cc1ccc(C(=O)N2C/C(=C/c3ccccc3)C(=O)/C(=C/c3ccccc3)C2)cc1,-17.9% (active)
13,O=c1c2ccccc2nc(SCCN2CCCCC2)n1CCc1ccccc1,30.1% (inactive)
14,COc1ccc(-n2c(SCc3cc(OC)c(OC)c(OC)c3)nc3ccc(C)cc3c2=O)cc1,21.9% (inactive)
15,CC/C(=N\N=C(/CC)c1ccc(Br)cc1)c1ccc(Br)cc1,74.1% (inactive)
16,COc1ccc(NC2=NC(C)(CO)CS2)cc1 (stereo not given),105% (inactive)
17,Cc1ccc(N=Nc2c(N)nc(N)[nH]c2=O)cc1C,93% (inactive)
18,COc1ccc2c(c1)N(CCO)C1=C(C(=O)OC1)C2c1cc(OC)c(OC)c(OC)c1 (stereo not given),-4.82% (active)
19,O=C1/C(=C/c2ccc(Cl)cc2)SC(=Nc2ccc(Cl)cc2)N1Cc1nc2ccccc2[nH]1,97% (inactive)
20,CCOC(=O)c1ccc(NC(=O)Nc2ncc(Cl)cc2Cl)cc1,95.3% (inactive)

row,Structure (SMILES),growth
1,COc1cc2nc(Nc3cccc(NC(C)=O)c3)nc(N)c2cc1OC,111% (inactive)
2,CNc1ncc(-c2ccc(C(F)(F)F)cc2)c(NC2CCCCCC2)n1,56.8% (inactive)
3,COc1ccc(Nc2ccnc(NCCNc3ccnc4cc(Cl)ccc34)n2)cc1,9.08% (active)
4,O=C(Nc1ccc(CN2CCc3nc4cc(O)c(O)cc4cc32)cc1)c1ccc(Cl)c(Cl)c1,109% (inactive)
5,N#Cc1ncc(-c2ccc(C(F)(F)F)cc2)c(NCc2cc(C(F)(F)F)cc(C(F)(F)F)c2)n1,9.29% (active)
6,COc1ccc2c(c1)[n+]([O-])c(C#N)c(NC(=O)c1ccco1)[n+]2[O-],101% (inactive)
7,Cc1ccc(S(=O)(=O)Oc2ccc3c4c(c(=O)oc3c2)CCCCC4)cc1,6.29% (active)
8,CC(C)(Cl)CCC1=C(Cl)C(=O)c2ccccc2C1=O,115% (inactive)
9,O=c1[nH]c2ccc(Cl)cc2c2ccccc12,70.3% (inactive)
10,O=C1C(=O)c2ccccc2C(O)=C1CCCc1ccc(C2CCCCCC2)cc1,28.5% (inactive)
11,Cn1c(N)c(N=Nc2ccc(S(=O)(=O)Nc3nccs3)cc2)c(=O)n(C)c1=O,107% (inactive)
12,COc1ccc(S(=O)(=O)Nc2c(/C=C\c3cc(OC)c(OC)c(OC)c3)ccc(OC)c2O)cc1,11.7% (inactive)
13,Cc1cc(Cl)nc(N(CCCNc2ccnc3cc(Cl)ccc23)Cc2cccs2)n1,1.59% (active)
14,O=C1/C(=C/c2ccc([N+](=O)[O-])o2)Oc2ccccc21,-15.3% (active)
15,FC(F)(F)c1ccc(-c2cnc(-n3cc(COCCN4CCCCC4)nn3)nc2NC2CCCCCC2)cc1,-73.1% (active)
16,CC(C)(C#N)Nc1ccccc1,99.5% (inactive)
17,O=C1/C(=C/c2ccc([N+](=O)[O-])s2)Oc2ccccc21,-15% (active)
18,CCOC(=O)C1CCc2c(ccc3ccccc23)N1CCC#N (stereo not given),100% (inactive)
19,COc1ccc(-c2cc(/C=C3\C(=O)Nc4ccc(OC)cc43)[nH]n2)cc1,3.87% (active)
20,CCOC(=O)N/N=C\C(C)=N\NC(=O)OCC,98% (inactive)

# Reference: PubChem BioAssay (NCI)
